PubChem BioAssay (NCATS)
Inconclusive results are not listed. A number with no mark means an inactive call. Calls follow the shape of the dose curve; as a rule, active = well fitted inhibition curve with a large enough effect; inconclusive = small, poorly fitted or top-dose-only effect; inactive = flat fitted curve, though single readings scatter.

Each compound was assayed against Calcium and integrin-binding protein 1 (Homo sapiens) (UniProt Q99828) (assay: Primary qHTS for Identification of Calcium Integrin Binding Protein 1 (CIB1) Competitor (AID 1508620;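 also: GST tagged CIB1 binding a fluorescein labelled alphaIIb integrin peptide tracer; top concentration of the series differs between compounds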)). Settings: CIB1-GST / FITC-alphaIIb peptide fluorescence polarization; series mostly up to 114 µM; activity change, negative = inhibition: at the top concentration.
Chain of Calcium and integrin-binding protein 1 (Homo sapiens) (Q99828 whole entry, looked up): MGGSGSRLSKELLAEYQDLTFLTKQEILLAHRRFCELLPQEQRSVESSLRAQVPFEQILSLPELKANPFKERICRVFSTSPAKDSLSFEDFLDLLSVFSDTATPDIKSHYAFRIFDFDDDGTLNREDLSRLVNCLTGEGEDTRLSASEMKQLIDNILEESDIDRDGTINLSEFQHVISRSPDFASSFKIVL
Outline: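 Fluorescence polarization competition: CIB1-GST (1 uM final) preincubated with compound 15 min at room temperature, then FITC-labeled alphaIIb peptide (100 nM final) added for another 15 min. Polarization read at Ex 480/Em 540.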
% is scaled to controls: 0 for no effect and ±100 for the full control effect.

| SMILES | activity change, negative = inhibition |
| --- | --- |
| COC(=O)c1cc2c(C(F)(F)F)cc(-c3ccccc3)cc2n1O | -13.3% |
| C=C1CCC2C(C)(C)CCCC2(C)C1CC/C(C)=C\CO (stereo not drawn) | 0.875% |
| CC(=O)CC(=O)Nc1ccc(Cl)c(C(F)(F)F)c1 | 3.66% |
| C=C1C(=O)O[C@@H]2C[C@@]3(C)CCCC(=C)[C@]3(O)C[C@H]12 | -0.519% |
| CC(C)(CO)c1cc2cc(NC(=O)C3(c4ccc5c(c4)OC(F)(F)O5)CC3)c(F)cc2n1CC(O)CO (stereo not drawn) | -0.578% |
| CC(C)c1c(O)ccc2c1CC[C@H]1C(C)(C)CCC[C@]21C | 4.95% |
| C=C1CC[C@@H](O)[C@]2(C)C[C@H]3OC(=O)C(=C)[C@H]3CC12 (stereo partly drawn) | 4.06% |
| COC(=O)Nc1cc(Nc2cc(NC3CC3)c3ncc(C#N)n3n2)c(Cl)c(N2CCN(C)CC2)c1 | -1.96% [at 57.7 µM] |
| C/C(=C\CCC(C)C1=CCC2(C)OC3=C(CC12)C(=O)C(O)CC3)CO (stereo not drawn) | 0.141% [at 57.7 µM] |
| CC(C)/C=C1\NC(=O)C(C(C)C)n2c1nc1ccccc1c2=O (stereo not drawn) | 0.823% [at 57.7 µM] |
| CC(C)C[C@@H](N)C(=O)N[C@H]1C(=O)N[C@@H](CC(N)=O)C(=O)N[C@H]2C(=O)N[C@H]3C(=O)N[C@H](C(=O)N[C@H](C(=O)O)c4cc(O)cc(O)c4-c4cc3ccc4O)[C@H](O)c3ccc(c(Cl)c3)Oc3cc2cc(c3O[C@@H]2O[C@H](CO)[C@@H](O)[C@H](O)[C@H]2O[C@H]2C[C@](C)(N)[C@H](O)[C@H](C)O2)Oc2ccc(cc2Cl)[C@H]1O | 0.635% [at 57.7 µM] |
| C[C@@H]1O[C@@H](O[C@H]2[C@H](OC(=O)[C@]34CCC(C)(C)C[C@H]3C3=CCC5[C@@]6(C)C[C@H](O)[C@H](O[C@@H]7O[C@H](CO)[C@@H](O)[C@H](O)[C@H]7O)[C@](CO)(C(=O)O)C6CC[C@@]5(C)[C@]3(C)C[C@H]4O)OC[C@H](O)[C@@H]2O)[C@H](O)[C@H](O)[C@H]1O[C@@H]1OC[C@@H](O)[C@H](O[C@@H]2OC[C@](O)(CO)[C@H]2O)[C@H]1O (stereo partly drawn) | 3.47% [at 12.4 µM] |
| COc1ccc(C2(CNC(=O)c3ccc(NC(=O)c4ccco4)cc3)CCOCC2)cc1 | 0.952% |
| C=C1/C(=C/C=C2\CCC[C@]3(C)[C@@H]([C@H](C)CC[C@@H](O)C(C)(C)O)CC[C@@H]23)C[C@@H](O)C[C@@H]1O | -4.64% |
| COc1cc(F)c(F)c(Nc2ccc(I)cc2F)c1NS(=O)(=O)C1(CC(O)CO)CC1 (stereo not drawn) | -0.662% |
| C=CC(C)(O)CC[C@@H]1[C@@]2(C)CCCC(C)(C)C2CC[C@@]1(C)O (stereo partly drawn) | -5.82% |
| CC[C@@H](C)Nc1cc(C(=O)NC2CC3CCC(C2)N3c2ccc(C(=O)C3CC3)cn2)c(C)cc1C(N)=O (stereo partly drawn) | -1.89% |
| O[C@@](Cc1ncc(CC2(C(F)(F)F)CC2)[nH]1)(c1ccc(-n2cccn2)cc1)C(F)(F)F | 3.36% |
| NS(=O)(=O)c1ccc(N2N=C(c3ccccc3)CC2c2ccccc2)cc1 (stereo not drawn) | -2.35% |

| SMILES | activity change, negative = inhibition |
| --- | --- |
| COc1cc(NC(=O)c2cccc(-n3cc(NC(=O)Nc4cccc(C)c4)cn3)c2)cc(OC)c1OC | 1.83% |
| O=[N+]([O-])c1ccc(Oc2ccc3c(c2)CCC(c2ccccc2)O3)nc1 (stereo not drawn) | 2.27% |
| CC1(CO)CC2C(O)C3=C(CC(C)(O)C2C1)C(=O)OC3 (stereo not drawn) | 3.95% |
| COc1ccc(-n2c(SCCCN3C(=O)c4cccc5cccc(c45)C3=O)nnc2-c2ccncc2)cc1 | -5.93% |
| Cc1c[nH]c2ncnc(N3CCC(CN)(C(=O)Nc4cccc(OC(=O)N(C)C)c4)CC3)c12 | -0.218% |
| C/C=C(\C)C(=O)O[C@H]1C=CC(=O)O[C@H]1/C=C/[C@@H](O)[C@H](C)O | -0.665% |
| CC(O)(C(=O)C1CC1(CO)COC1OC(CO)C(O)C(O)C1O)C1C(O)CC2C3CC=C4CC(O)CC(O)C4(C)C3C(O)CC21C (stereo not drawn) | 1.47% [at 30.2 µM] |
| C=C(C(=O)OC[C@H]1O[C@@H](OC(=O)/C=C/c2ccccc2)[C@H](O)[C@@H](O)[C@@H]1O)C(O)CO (stereo partly drawn) | 3.29% [at 57.7 µM] |
| CC(C)=CCCC1(C)/C=C/C(OC(=O)C=C(C)C)C(C)(O)/C=C/C(=O)/C(CO)=C\C1 (stereo not drawn) | -19.2% [at 57.7 µM] |
| C=CC(C)(O)CC/C=C(/C)COC(=O)C(C)C1CCC(C)(C=C)O1 (stereo not drawn) | -5.93% [at 57.7 µM] |
| CCC(C)/C=C(C)/C=C/C1=CC2=CC(=O)C3(C)OC(C)(O)C(C(=O)OC)C3C2=CO1 (stereo not drawn) | -6.08% [at 57.7 µM] |
| C=C1C(=O)OC2/C=C(\COC(C)=O)CC/C=C(\C=O)CC(OC(=O)CC(C)C)C12 (stereo not drawn) | 0.72% [at 57.7 µM] |
| COc1c(C(O)CC(C)C)ccc2c1C(=O)OCc1cc(C)cc(O)c1O2 (stereo not drawn) | -13.4% [at 57.7 µM] |
| C=C1CCCC2(C)CCC(C(C)(C)OC3OC(C)C(O)C(O)C3OC(=O)/C(C)=C\C)CC12 (stereo not drawn) | -15.8% [at 57.7 µM] |
| CC(=O)O[C@@H]1CC2C(/C=C(\C)C(=O)[C@@]3(O)C[C@@H](C)[C@H](OC(=O)c4ccccc4)C3/C=C/1C)C2(C)C (stereo partly drawn) | -7.85% [at 57.7 µM] |
| CC(=O)O[C@H]1CC(C)(C)CC2[C@]13CO[C@@]21CCC2[C@@]4(C)CC[C@H](O[C@@H]5OC[C@H](O[C@@H]6O[C@H](CO)[C@@H](O)[C@H](O)[C@H]6O[C@@H]6OC[C@@H](O[C@@H]7O[C@H](CO)[C@@H](O)[C@H](O)[C@H]7O)[C@H](O)[C@H]6O)[C@H](O)[C@H]5O[C@@H]5O[C@H](CO)[C@@H](O)[C@H](O)[C@H]5O)[C@@](C)(CO)C4CC[C@@]2(C)[C@]1(C)C[C@H]3O (stereo partly drawn) | 3.35% [at 12.4 µM] |
| CN(c1ccc(NC(=O)Nc2ccccc2)cc1)S(=O)(=O)c1cnn(-c2ccc(F)cc2)c1 | -4.65% |
| NC(=O)C1=CC2C3C=CC2C(OC3=O)O1 (stereo not drawn) | -4.11% [at 228 µM] |
| COc1cc2ncc(-c3ccccc3)nc2cc1OC | 0.511% |
